Results from publication PMC4336329 (PLoS ONE, 2015).
Hit rate of the full screen: of about 310,000 compounds, about 14,000 (4.5%) showed an effect of 50% or more. The effect is printed as a negative number. For the sample, strong results were picked, then their nearest neighbours and some compounds at random.

Molecular target: human ether-à-go-go-related gene (hERG) potassium channel (human, UniProt Q12809)
Experiment: primary screen, population patch clamp on CHO cells stably expressing hERG; higher = less effect of the substance
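Note: peak tail current of the secondary pulse compared with the same well before compound.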

Sequence of human ether-à-go-go-related gene (hERG) potassium channel (Q12809 whole entry, looked up): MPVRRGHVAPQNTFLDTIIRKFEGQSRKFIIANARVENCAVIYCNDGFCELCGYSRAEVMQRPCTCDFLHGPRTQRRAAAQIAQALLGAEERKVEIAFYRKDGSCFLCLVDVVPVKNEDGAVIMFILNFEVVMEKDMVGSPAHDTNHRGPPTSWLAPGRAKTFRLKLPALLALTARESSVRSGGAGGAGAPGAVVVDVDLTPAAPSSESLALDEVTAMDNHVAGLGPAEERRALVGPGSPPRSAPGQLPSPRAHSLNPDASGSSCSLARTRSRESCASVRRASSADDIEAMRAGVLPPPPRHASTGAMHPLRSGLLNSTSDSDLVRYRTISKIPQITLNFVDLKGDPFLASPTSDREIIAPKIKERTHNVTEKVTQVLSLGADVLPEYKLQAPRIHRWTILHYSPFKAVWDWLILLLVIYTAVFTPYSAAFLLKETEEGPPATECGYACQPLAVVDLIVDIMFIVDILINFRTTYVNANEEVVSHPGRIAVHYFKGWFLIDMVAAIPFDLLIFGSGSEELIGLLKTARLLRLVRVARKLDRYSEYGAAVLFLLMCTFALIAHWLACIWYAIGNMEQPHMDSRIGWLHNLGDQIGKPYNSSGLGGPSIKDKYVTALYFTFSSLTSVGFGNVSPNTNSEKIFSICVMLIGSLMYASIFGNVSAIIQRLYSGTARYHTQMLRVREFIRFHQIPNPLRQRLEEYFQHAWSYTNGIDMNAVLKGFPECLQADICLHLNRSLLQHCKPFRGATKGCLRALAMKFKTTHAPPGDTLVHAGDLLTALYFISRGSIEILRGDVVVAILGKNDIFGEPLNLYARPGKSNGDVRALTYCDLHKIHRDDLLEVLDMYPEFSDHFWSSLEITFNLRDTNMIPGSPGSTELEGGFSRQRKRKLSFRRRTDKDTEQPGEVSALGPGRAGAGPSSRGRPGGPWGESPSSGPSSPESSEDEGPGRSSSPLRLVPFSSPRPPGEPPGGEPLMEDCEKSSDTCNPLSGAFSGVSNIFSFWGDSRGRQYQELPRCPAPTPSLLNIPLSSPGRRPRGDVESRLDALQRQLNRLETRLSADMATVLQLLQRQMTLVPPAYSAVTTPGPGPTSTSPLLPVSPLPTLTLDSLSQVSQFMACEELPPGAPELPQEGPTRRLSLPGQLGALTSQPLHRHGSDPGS

| SMILES | hERG current change (%, negative = inhibition) at 10uM [%] |
| --- | --- |
| Nc1nnc(SCC(=O)Nc2ccc(Cl)c(C(=O)O)c2)s1 | 19.8 |
| O=C(CC(c1ccccc1)c1cc(Cl)ccc1O)NCCN1CCOCC1 (centres unmarked) | -42.1 |
| COc1cccc(CC2(CO)CCCN(Cc3c(C)cc(C)cc3-n3cccn3)C2)c1 (centres unmarked) | -84.4 |
| O=C(CCCN1C(=O)/C(=C/c2ccccc2)SC1=S)Nc1cccc(O)c1 | 2.17 |
| O=C(CNS(=O)(=O)c1ccc(Br)cc1)N1CCN(c2ccc(F)cc2)CC1 | -56.5 |
| N=c1c(S(=O)(=O)c2ccc(Br)cc2)cc2c(=O)n3ccccc3nc2n1Cc1ccco1 | 7.31 |
| O=C(O)C(=O)O.O=C(c1ccc(F)cc1)N1CCN(C2CCCCC2)CC1 | -62.1 |
| COc1ccc(-c2nc(CSCC(=O)NC3CCN(Cc4ccccc4)CC3)c(C)o2)cc1OC | -40.9 |
| O=C(Nc1ccc(S(=O)(=O)N2CCCCC2)cc1)c1ccc(=O)[nH]c1 | 7.49 |
| CCOC(=O)N1CCC(NC(=O)CCc2nc(C3=CCN(C)CC3)no2)CC1 | -3.37 |
| CCC(=O)c1ccc(OCC(O)CN2CCN(c3ccc(F)cc3)CC2)cc1 (centres unmarked) | -26.8 |
| COc1ccc(/C=C/C(=O)NCCCN2CCCCCC2)cc1 | -58.3 |
| COc1ccc(NC(=O)c2ccco2)cc1NC(=O)c1cccc(OC(C)C)c1 | -96.7 |
| O=S(=O)(/C=C/c1ccccc1)N1CCN(Cc2ccccc2)CC1 | -25.3 |
| N/C(=N\OC(=O)c1ccc2ccccc2c1)c1ccncc1 | -38.4 |
| C/C(=N/NC(=O)CN1CCN(Cc2ccccc2Cl)CC1)c1ccco1 | -25.4 |
| CCOc1ccc(-n2c(-c3ccccc3)c[n+]3c2CCC3)cc1.[Br-] | -54 |
| CCN(c1ccccc1)S(=O)(=O)c1ccc(N2CCN(c3ccccc3O)CC2)nc1 | -0.538 |
| CCN(CC)S(=O)(=O)c1ccc(NC(=O)c2cccc3c2C(=O)N(CCOC)C3)cc1 | -1.36 |
| CCN(CC)CCOC(=O)c1ccc([N+](=O)[O-])cc1.Cl | -23.1 |
| COc1cc(NC(=S)N2CCN(S(=O)(=O)c3ccc(C)cc3)CC2)cc(OC)c1 | -4.7 |
| Cc1ccsc1C(=O)N1CCCC(N(C)Cc2ccccc2)C1 (centres unmarked) | -13.9 |
| COCCCNC(=O)C1CCC(CNS(=O)(=O)c2ccc(C)cc2)CC1 (centres unmarked) | 14 |

| SMILES | hERG current change (%, negative = inhibition) at 10uM [%] |
| --- | --- |
| O=C(Cn1ccc([N+](=O)[O-])n1)N1CCc2ccccc21 | -2.32 |
| CCCCc1ccc(NC(=S)N2CCN(C(=O)c3ccco3)CC2)cc1 | -75.3 |
| Cc1cccc(NC(=O)OC2CN3CCC2CC3)c1 (centres unmarked) | -9.77 |
| C=CCn1c(SCCCc2ccccc2)nc2c1c(=O)[nH]c(=O)n2C | -26.1 |
| O=C(c1c(F)cccc1F)N1CCN(CCOc2ccccc2)CC1 | -8.2 |
| CCCN(Cc1nnc(-c2ccccc2Cl)o1)C(=O)c1cccc(S(=O)(=O)N2CCOCC2)c1 | -6.05 |
| Cc1ccc(NC(=O)CSc2nc3ccccc3c(=O)n2CCCC(=O)NCCCN2CCOCC2)cc1 | -52.6 |
| CCCCN(C(=O)c1ccc2c(c1)OCO2)c1c(N)n(CCCC)c(=O)[nH]c1=O | 25.7 |
| COCCn1c(SCC(=O)Nc2cc(C)on2)nnc1-c1ccco1 | -4.67 |
| CC(=O)Nc1cc(C(=O)N2CCN(C)CC2)ccc1Sc1ccc(C)cc1 | -13.5 |
| Cc1ccc2nc(SCc3ccc([N+](=O)[O-])cc3)nc(C)c2c1 | 0.901 |
| CC(=O)c1ccc(N(C(=O)c2csnn2)C(C(=O)NC2CCCC2)c2ccccc2)cc1 (centres unmarked) | -54.9 |
| O=C(NC1CCCCC1)C1CCCN1S(=O)(=O)c1ccc(F)cc1 (centres unmarked) | -0.938 |
| CCN(CC)S(=O)(=O)c1ccc(Cl)c(NC(=O)COC(=O)c2ccc(O)cc2)c1 | -21.4 |
| COc1ccc(-c2cc(=[NH+]c3ccccc3)c3cc(C)ccc3o2)cc1.[O-][Cl+3]([O-])([O-])[O-] | 24.8 |
| CCOC(=O)N1CCN(CC(O)COc2ccccc2[N+](=O)[O-])CC1.Cl (centres unmarked) | -0.882 |
| COc1ccc(C2CC3(CC(C)(C)NC(SC)=N3)Oc3cc(O)cc(C)c32)cc1.I (centres unmarked) | -74.3 |
| CC(C)(C)c1ccccc1NC(=O)c1ccc2c(c1)SC1=NS(=O)(=O)CCN12 | 6.51 |
| CCOC(=O)c1c(-c2ccccc2)oc2cc(Br)c(O)cc12 | 3.65 |
| COc1ccc2[nH]c(O)c(NC(C)=O)c2c1 | 1.61 |
| O=C(O)CSCC(=O)N1CCN(c2ccnc3cc(Cl)ccc23)CC1 | 9.15 |
| Cc1ccc(S(=O)(=O)N2CCCC(c3nnc4n3-c3ccccc3SC4)C2)cc1 (centres unmarked) | -92.8 |
| Nn1c(COc2ccc(Cl)cc2)nc2ccccc2c1=O | -34.8 |

| SMILES | hERG current change (%, negative = inhibition) at 10uM [%] |
| --- | --- |
| COc1ccc(CNCc2ccc(C)cc2)c(OC)c1.O=C(O)C(=O)O | -31.3 |
| CCOc1ccc(CCNC(=O)CSc2cc(=O)n(C)c3cc(Cl)ccc23)cc1OCC | -3.7 |
| CN1C(N)=NC(=O)/C1=C\c1ccc(Br)cc1 | 8.35 |
| COc1ccc(C(=O)Nc2ccc(NC(=O)C(C)C)nc2)cc1 | 18.9 |
| Cc1ccc(NC(=O)c2oc3ccc(S(=O)(=O)N4CCOCC4)cc3c2C)c(C)c1 | 5.03 |
| O=C(CCS(=O)(=O)c1ccc(Br)cc1)NCc1cccs1 | -11.5 |
| O=C1CC(C(F)(F)C(F)(F)C(F)(F)F)=Nc2ccccc2N1 | -15.1 |
| Cc1[nH]c(C)c(S(=O)(=O)N2CCCCC2)c1C(=O)N1CCCCC1 | 4.27 |
| CN1C(=O)N2CN(C3CCCCC3)CN3C(=O)N(C)C1C23 (centres unmarked) | 9.88 |
| Cn1c(=O)c2c(ncn2CCOc2ccc(F)cc2)n(C)c1=O | 12.3 |
| CCN(CC)CCCNC(=O)c1cc(Nc2ccc(OC)cc2OC)nc2ccccc12 | -36.1 |
| Cc1cccc(-c2n[nH]c(=S)n2/N=C/c2ccco2)c1 | 2.87 |
| CCCc1[nH]nc2c1C(c1ccsc1)C(C#N)=C(N)O2 (centres unmarked) | -7.53 |
| CCn1c(NC(=O)C2CCCCC2)nc2ccccc21 | 8.36 |
| COCCCNC(=S)Nc1cccc(S(=O)(=O)NC2=NCCC2)c1 | 36.7 |
| CC(C)(CO)Nc1nc(N2CCCC2)nc(N2CCCC2)n1 | -13.8 |
| COc1ccc(C(=O)NC(C)c2nnc(SCC(=O)NC3=NCCS3)n2C)cc1 (centres unmarked) | 15.3 |
| CCN(CC)c1ccc(/C=C(/C#N)C(=O)NC(C)C)o1 | -1.68 |
| CCOc1cc2c(cc1OCC)C(C(=O)O)C(c1cc(OC)c(OC)c(OC)c1)N(C)C2=O (centres unmarked) | 3.02 |
| CC(=O)C1C(c2ccc3ncccc3c2)NC(=O)NC1(O)C(F)(F)F (centres unmarked) | 10.9 |
| COc1ccc(N2CCN(C(=O)COC(=O)CCOc3cc(C)ccc3C)CC2)cc1 | 0.516 |
| Cc1ccc(C)c(S(=O)(=O)N2CCCCC2CCNC(=O)C(=O)NCc2ccccn2)c1 (centres unmarked) | -19.8 |
| CCc1ccc2oc(-c3ccc(NC(C)=O)cc3)nc2c1 | 10.7 |

| SMILES | hERG current change (%, negative = inhibition) at 10uM [%] |
| --- | --- |
| COc1ccc(N2CCN(Cc3cc4c(cc3O)CCC4)CC2)cc1 | -12.4 |
| Clc1ccc2c(c1)C(C1=NCCN1)c1ccccc1CS2.O=C(O)/C=C\C(=O)O (centres unmarked) | -8.02 |
| O=c1[nH]nc(-c2ccc(NCCCO)c([N+](=O)[O-])c2)c2ccccc12 | -9.98 |
| Nc1nc(N2CCOCC2)nc2ccccc12 | -19.7 |
| CN1C(=O)C(C)(C)c2cc(S(=O)(=O)N3CCCC(C(=O)NCc4ccc(Cl)cc4)C3)ccc21 (centres unmarked) | -8.2 |
| CCCCc1cc(=O)oc2cc(OCC(=O)NC3CCN(Cc4ccccc4)CC3)ccc12 | -61.1 |
| O=C(N[C@H]1CCC(=O)N([C@H](CSc2ccccc2)Cc2ccccc2)CC1)OCc1ccccc1 | -37.6 |
| COc1ccccc1CCNC(=O)c1ccc(OC)c(OC2CCN(C(C)C)CC2)c1 | -46.3 |
| Cn1c(=O)c2c(nc(CN3CCC(C(N)=O)CC3)n2CCc2ccccc2)n(C)c1=O | 4.44 |
| Cc1ccc(C(=O)N/C(=C\c2cccc([N+](=O)[O-])c2)C(=O)NC(Cc2ccccc2)C(=O)O)cc1 (centres unmarked) | 15.3 |
| CN(C)Cc1ccccc1Cc1ccccc1.O=C(O)/C=C\C(=O)O | -10.1 |
| CCN(CC)CCCNC(=O)C1c2ccccc2C(=O)N(C)C1c1ccc(OC)cc1 (centres unmarked) | 6.8 |
| CCOC(=O)CSc1nnc(-c2cccc(Cl)c2)n1CC | -3.47 |
| Cn1ncc2c(Nc3ccc(Cl)c(Cl)c3)ncnc21 | 14.5 |
| Cc1ccc(OCC(=O)Nc2ccc3c(c2)nc(CCN2CCN(C)CC2)n3C)cc1 | -55.6 |
| COc1ccc(CCN(C)CCC(=O)Nc2ccc(C)cc2)cc1OC.Cl | -64.3 |
| Cc1ccc(C2(CCN)CCOC(C(C)C)C2)cc1 (centres unmarked) | 17 |
| O=C(NNC(=S)NC(=O)C12CC3CC(CC(C3)C1)C2)c1ccncc1 | 19.8 |
| COCCCn1c(=N)c(C(=O)NCC2CCCO2)cc2c(=O)n3cccc(C)c3nc21 (centres unmarked) | -73.1 |
| O=c1c2ccccc2[nH]c(=S)n1CCCn1ccnc1 | -0.744 |
| CCN(CC)CCn1c2c(c(SCC(=O)Nc3cc(C)ccc3C)nc1=O)CCC2 | -61 |
| Cc1c(NC(=O)C2Cc3ccccc3CN2C(=O)c2ccco2)c(=O)n(-c2ccccc2)n1C (centres unmarked) | -13.7 |
| O=C(CN1CCN(C(=O)c2ccco2)CC1)Nc1ccc(Cl)c(C(F)(F)F)c1 | -67.1 |
